Measurements: PubChem BioAssay (NCATS)
Results filed as inconclusive are left out. A call without a number means that no potency is given here. The source made the active and inactive calls. Calls follow the shape of the dose curve; as a rule, active = well fitted inhibition curve with a large enough effect; inconclusive = small, poorly fitted or top-dose-only effect; inactive = no such curve, though single readings can be large or run the other way.

molecular target: Retinaldehyde dehydrogenase 3 (Homo sapiens) (UniProt P47895); assay: qHTS for Inhibitors of the Aldehyde Dehydrogenase Family (ALDH1A3) Primary screen (AID 2061315); settings: ALDH inhibition qHTS; series mostly up to 56 µM

SMILES | Potency
C=C(C)C1CCC(C)C12CC(O)C1(C)OC1C2OC(=O)C(N)CCC(=O)O (configuration not stated) | inactive
CNC12CC3C[C@@](C)(C1)C[C@](C)(C3)C2 | inactive
CCC(C)C1NC(=O)C2C(C)CCN2C(=O)C(CC(O)CO)OC(=O)CCNC(=O)C(C)N(C)C(=O)C(C(C)C)N(C)C1=O (configuration not stated) | inactive
C#C[C@]1(OC(C)=O)CC[C@H]2[C@@H]3CCC4=C[C@@H](OC(C)=O)CC[C@@H]4[C@H]3CC[C@@]21C | inactive
C=C(C(=O)O)C1CCC2(C)CCCC(C)(O)C2C1 (configuration not stated) | inactive
COc1cc(-c2nc(N[C@H](CO)Cc3ccccc3)ccc2C(=O)NCCOc2ccccc2)cc(OC)c1OC | inactive
COc1ccc(/C=C/C(=O)O[C@@H]2[C@@H](O)[C@H](C)O[C@@H](O[C@H]3[C@@H]4C=CO[C@@H](O[C@H]5O[C@@H](CO)[C@H](O)[C@@H](O)[C@@H]5O)[C@@H]4[C@@]4(CO)O[C@@H]34)[C@@H]2OC(C)=O)cc1 | inactive
